In PubChem BioAssay (NCATS):
Results filed as inconclusive are left out. Entries that show only a call come without a potency. Activity calls are given as the source filed them. The call rests on the fitted dose curve; in most records, active means well fitted cell-killing curve with a large enough effect; inconclusive means small, poorly fitted or top-dose-only effect, or effect the other way; inactive means no such curve, though single readings can be large or run the other way.
Potency means the concentration at half of the fitted maximal effect.

Assay: Quantitative High-Throughput drug screen in 47 multiple myeloma cell lines against the NCATS MIPE library collection: OCIMY1_PLB cell viability assay (AID 1918979); further: nearly all actives have a fitted effect of over 35% in size
Settings: OCI-MY1 myeloma viability, CellTiter-Glo ATP, 48 h; series mostly up to 45.8 µM
Method in brief: (§1)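 500 cells/well; MIPE 4.0 drugs pin-transferred; 48 h, 37C, 5% CO2. CellTiter-Glo, 5 min RT, luminescence. Controls: DMSO 100%, media 0%.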
For `Nc1cccc2c1C(=O)N(C1CCC(=O)NC1=O)C2=O` (stereo not given), the Potency was “inactive”.
In the case of `CC(C)[C@H](CO)Nc1nc(Nc2cccc(Cl)c2)c2ncn(C(C)C)c2n1`, the Potency is reported as 23.5 µM (active).
With `N#Cc1cc(NC(=O)Nc2nnc(-c3ccncc3)s2)ccc1-c1cn[nH]c1` the Potency was “inactive”.
For `COc1cc(OC)c(NC(=O)Nc2cc(C)on2)cc1Cl`, the Potency was “inactive”.
For `COc1cc2c(cc1O)CCC1C2CC[C@@]2(C)C1CC[C@@H]2O` (stereo not given in full), the Potency was 3.32 µM (active).
For `C[N+](C)([O-])CCNc1ccc(NCC[N+](C)(C)[O-])c2c1C(=O)c1c(O)ccc(O)c1C2=O`, the Potency was “inactive”.
With `C=C1CCC2[C@](C)(CO)C(O)CC[C@]2(C)C1CC=C1C(=O)OCC1O` (stereo not given in full) the Potency was “inactive”.
With `O=C1c2c(O)cccc2[C@@H]([C@@H]2O[C@H](CO)[C@@H](O)[C@H](O)[C@H]2O)c2cc(CO)cc(O)c21` the Potency was “inactive”.
For `CC(C)n1cnc2c(NCCc3ccc(O)cc3)nc(-c3csc4ccccc34)nc21`, the Potency was 20.9 µM (active).
With `CCCNC(=O)[C@H]1O[C@H]1C(=O)N[C@H](C(=O)N1CCC[C@@H]1C(=O)OC)C(C)CC` (stereo not given in full) the Potency was 5.9 µM (active).
For `CC(=O)O[C@H]1C[C@@H]2CC[C@H]3[C@H]4C[C@H]([N+]5(C)CCCCC5)[C@@H](OC(C)=O)[C@@]4(C)CC[C@@H]3[C@@]2(C)C[C@H]1[N+]1(C)CCCCC1`, the Potency was “inactive”.
In the case of `COc1cc(C(C)C)c(Oc2cnc(NC(CO)CO)nc2N)cc1I`, the Potency is reported as “inactive”.
With `Cc1cc(-c2nnc3n2CCCCC3)c(C)n1-c1ccccc1` the Potency was 0.0012 µM (active).
In the case of `NC(=O)c1ncn([C@@H]2O[C@H](CO)[C@@H](O)[C@@H]2O)c1O`, the Potency is reported as “inactive”.
For `CC(O)(C#Cc1ccc2c(c1)N(c1nc(N)ncc1Cl)CC2)c1nccs1` (stereo not given), the Potency was 14.8 µM (active).
For `c1coc(CNc2ncnc3nc[nH]c23)c1`, the Potency was “inactive”.
For `NC1=N[C@H]2[C@H](CS[C@H]2CCCCC(=O)O)N1`, the Potency was “inactive”.
In the case of `CC(=O)N[C@H]1[C@@H]([C@H](O)[C@H](O)CO)OC(C(=O)O)=C[C@@H]1N=C(N)N`, the Potency is reported as “inactive”.
For `C[C@H](CCC(=O)O)[C@H]1CC[C@H]2[C@@H]3[C@H](O)C[C@@H]4C[C@H](O)CC[C@]4(C)[C@@H]3CC[C@]12C`, the Potency was “inactive”.
With `CON=C(C(=O)N[C@@H]1C(=O)N2C(C(=O)O)=C(CSC(=O)c3ccco3)CS[C@H]12)c1csc(N)n1` the Potency was “inactive”.
For `CC[C@H]1OC(=O)[C@H](C)[C@@H](O[C@H]2C[C@@](C)(OC)[C@@H](O)[C@H](C)O2)[C@H](C)[C@@H](O[C@@H]2O[C@H](C)C[C@H](N(C)C)[C@@H]2O)[C@](C)(OC)C[C@@H](C)C(=O)[C@H](C)[C@@H](O)[C@]1(C)O`, the Potency was “inactive”.
With `COc1cc(C[C@@H](CO)[C@H](CO)Cc2ccc(O)c(OC)c2)ccc1O` the Potency was “inactive”.
For `COC(=O)[C@@H]1CC2=CC(=O)CC[C@]2(C)[C@@]23O[C@@H]2C[C@@]2(C)[C@H](CC[C@@]24CCC(=O)O4)[C@@H]13`, the Potency was “inactive”.
With `CC1=C(C(=O)Nc2cc3cn[nH]c3cc2F)C(c2ccc(Cl)cc2F)N=C(c2ccnc(Cl)c2)N1` (stereo not given) the Potency was “inactive”.
For `C=C1C(=CC=C2CCC[C@]3(C)[C@@H]([C@H](C)CCCC(C)(C)O)CC[C@@H]23)C[C@@H](O)C[C@@H]1O`, the Potency was “inactive”.
With `C[C@H]1COc2c(N3CCN(C)CC3)c(F)cc3c(=O)c(C(=O)O)cn1c23` the Potency was “inactive”.
With `CC(=O)O[C@H]1C[C@@H]2CC[C@H]3[C@H]4C[C@H]([N+]5(C)CCCCC5)[C@@H](OC(C)=O)[C@@]4(C)CC[C@@H]3[C@@]2(C)C[C@H]1N1CCCCC1` the Potency was “inactive”.

Assay: Quantitative High-Throughput drug screen in 47 multiple myeloma cell lines against the NCATS MIPE library collection: MM1S_ATCC cell viability assay (AID 1918980); further: nearly all actives have a fitted effect of over 45% in size
Settings: MM1S myeloma viability, CellTiter-Glo ATP luminescence, 48 h; series mostly up to 45.8 µM
Method in brief: as §1
For `Nc1cccc2c1C(=O)N(C1CCC(=O)NC1=O)C2=O` (stereo not given), the Potency was 0.526 µM (active).
With `CC(C)[C@H](CO)Nc1nc(Nc2cccc(Cl)c2)c2ncn(C(C)C)c2n1` the Potency was 5.9 µM (active).
In the case of `N#Cc1cc(NC(=O)Nc2nnc(-c3ccncc3)s2)ccc1-c1cn[nH]c1`, the Potency is reported as 5.26 µM (active).
With `COC(=O)[C@@H]1[C@H]2C[C@@H]3c4[nH]c5ccccc5c4CCN3C[C@@H]2CC[C@@H]1O` the Potency was “inactive”.
For `COc1cc2c(cc1O)CCC1C2CC[C@@]2(C)C1CC[C@@H]2O` (stereo not given in full), the Potency was 4.69 µM (active).
In the case of `C#Cc1cccc(Nc2ncnc3cc(OCCOC)c(OCCO)cc23)c1`, the Potency is reported as 3.72 µM (active).
With `C[N+](C)([O-])CCNc1ccc(NCC[N+](C)(C)[O-])c2c1C(=O)c1c(O)ccc(O)c1C2=O` the Potency was 20.9 µM (active).
For `C=C1CCC2[C@](C)(CO)C(O)CC[C@]2(C)C1CC=C1C(=O)OCC1O` (stereo not given in full), the Potency was “inactive”.
With `CC(C)n1cnc2c(NCCc3ccc(O)cc3)nc(-c3csc4ccccc34)nc21` the Potency was 0.743 µM (active).
In the case of `CCCNC(=O)[C@H]1O[C@H]1C(=O)N[C@H](C(=O)N1CCC[C@@H]1C(=O)OC)C(C)CC` (stereo not given in full), the Potency is reported as 2.35 µM (active).
With `CC(=O)O[C@H]1C[C@@H]2CC[C@H]3[C@H]4C[C@H]([N+]5(C)CCCCC5)[C@@H](OC(C)=O)[C@@]4(C)CC[C@@H]3[C@@]2(C)C[C@H]1[N+]1(C)CCCCC1` the Potency was 2.09 µM (active).
In the case of `COc1cc(C(C)C)c(Oc2cnc(NC(CO)CO)nc2N)cc1I`, the Potency is reported as 1.05 µM (active).
In the case of `CCN(CC)CCCCNc1ncc2c(n1)N(C)C(=O)N(c1c(Cl)c(OC)cc(OC)c1Cl)C2`, the Potency is reported as 4.69 µM (active).
For `O=S(=O)(O)CCSSCCS(=O)(=O)O`, the Potency was 18.7 µM (active).
In the case of `COc1cc(CCc2cc(NC(=O)c3ccc(N4C[C@@H](C)N[C@@H](C)C4)cc3)n[nH]2)cc(OC)c1`, the Potency is reported as 20.9 µM (active).
For `NC(=O)c1ncn([C@@H]2O[C@H](CO)[C@@H](O)[C@@H]2O)c1O`, the Potency was “inactive”.
In the case of `CC(O)(C#Cc1ccc2c(c1)N(c1nc(N)ncc1Cl)CC2)c1nccs1` (stereo not given), the Potency is reported as 11.8 µM (active).
In the case of `O=C(CN1C(=O)C2(CCCC2)NC[C@H]1c1cc(F)cc(F)c1)Nc1ccc2c(c1)C[C@@]1(C2)C(=O)Nc2ncccc21`, the Potency is reported as “inactive”.
With `CC(=O)N1CCN(c2ccc(OCc3nn(C)c(C)c3-c3cccc4c(CCCOc5cccc6ccccc56)c(C(=O)O)n(Cc5cccnc5)c34)cc2)CC1` the Potency was 0.0372 µM (active).
With `NC1=N[C@H]2[C@H](CS[C@H]2CCCCC(=O)O)N1` the Potency was “inactive”.
For `CC(=O)N[C@H]1[C@@H]([C@H](O)[C@H](O)CO)OC(C(=O)O)=C[C@@H]1N=C(N)N`, the Potency was “inactive”.
With `C[C@H](CCC(=O)O)[C@H]1CC[C@H]2[C@@H]3[C@H](O)C[C@@H]4C[C@H](O)CC[C@]4(C)[C@@H]3CC[C@]12C` the Potency was “inactive”.
For `CN(C)CC(=O)N1CCC(c2ccc(NC(=O)c3ncc(C#N)[nH]3)c(C3=CCCCC3)c2)CC1`, the Potency was 2.35 µM (active).
For `CNC(=O)c1cccc(-c2ccc3c(N4CCOC[C@H]4C)nc(N4CCOC[C@H]4C)nc3n2)c1`, the Potency was 0.0833 µM (active).
For `COc1cc(C[C@@H](CO)[C@H](CO)Cc2ccc(O)c(OC)c2)ccc1O`, the Potency was 0.372 µM (active).
With `C=C1C(=CC=C2CCC[C@]3(C)[C@@H]([C@H](C)CCCC(C)(C)O)CC[C@@H]23)C[C@@H](O)C[C@@H]1O` the Potency was 1.48 µM (active).
In the case of `C[C@H]1COc2c(N3CCN(C)CC3)c(F)cc3c(=O)c(C(=O)O)cn1c23`, the Potency is reported as “inactive”.
In the case of `CC(=O)O[C@H]1C[C@@H]2CC[C@H]3[C@H]4C[C@H]([N+]5(C)CCCCC5)[C@@H](OC(C)=O)[C@@]4(C)CC[C@@H]3[C@@]2(C)C[C@H]1N1CCCCC1`, the Potency is reported as 6.62 µM (active).
